# Most compounds without a hit are left out; they make up all but 7.4% or so of the library.
# ELG1 genotox = induces genotoxicity in HEK293T cells with luciferase-tagged ELG1; HEK293T ELG1-luciferase reporter, luminescence, 16 h; hit rate 1.3% among 330,000; Potency, µM (series often up to 46 µM), inactives show at the top dose activity change, positive = activation, most hits filed as activators; note: % of control where 0% means no effect; nearly all actives have a fitted effect of over 60% in size
#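 DMSO vehicle served as control against compound-treated ELG1-luciferase HEK293T cells; exposure lasted 16 hr at 37 °C and 5% CO2, followed by ONE-Glo luminescence detection after 30 min.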
# Rab9 promoter act = activates the Rab9 promoter | Huh7 Rab9 promoter-luciferase reporter, luminescence, 24 h | Potency, µM (highest dose often 9.22 µM), for the others: top-dose activation, negative = inhibition, actives largely listed as activators | hit rate 2.8% among 320,000 | AID 485297; note: % of control where 0% means no effect; nearly all actives have a fitted effect of over 60% in size
#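 Rab9 promoter-driven luciferase in stably transfected Huh7 cells; 1500 cells/well rested 2 h, exposed to compound in DMSO for 24 h at 37 °C, 5% CO2. Luminescence read 10 min after adding luciferase reagent at ambient temperature.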
# p53 reactivation = mutant p53 re-activation in reporter cells. hit rate 0.063% among 320,000. AID 504706. Potency, µM (titrated, usually from 92.2 µM), without a hit: at the highest dose activity change, positive = activation, actives largely listed as activators. H1299 p53-A138V BP100-luciferase reporter, luminescence, 24 h; note: % of control where 0% means no effect; nearly all actives have a fitted effect of over 45% in size
#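 p53-null H1299 cells stably carrying temperature-sensitive p53-A138V and a BP100-luciferase reporter were pinned with compounds (4-point, 1:5 series) and held 24 hrs at 37 deg C. Luminescence was read 10 min after detection reagent.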
# NPC1 prom act = activates the NPC1 promoter; Huh7 NPC1 promoter luciferase reporter, 24 h; Potency, µM (doses to about 9.22 µM), for the others: at the top dose activation, most hits filed as activators; hit rate 2.4% among 320,000; note: % of control where 0% means no effect; nearly all actives have a fitted effect of over 60% in size
#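 Huh7 cells stably carrying NPC1 promoter–luciferase, plated in Opti-MEM with 10% FBS for 2 h, were exposed to compound in DMSO for 24 h at 37 °C; luciferase reagent was added for 10 min and luminescence read.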
# SMN2 splice up = SMN2 splice variant enhancement | HEK293 SMN2-luciferase splicing reporter, luminescence, 30-36 h | Potency, µM (titrated, usually from 46.1 µM), inactives show at the top dose activity change, positive = activation, usual class: activators | hit rate 2.8% among 210,000; note: % of control where 0% means no effect; nearly all actives have a fitted effect of over 55% in size
#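 HEK293 cells carry an SMN2 […]–luciferase reporter in which exon 7 inclusion puts luciferase in frame. Cells were plated 10-12 h before compound addition, then incubated 30-36 h at 37C. ONE-Glo luminescence was read; sodium butyrate at 4.5 mM final served as control.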
# FLuc counter = counter-screen for miR-21 project: firefly luciferase inhibitors or activators; P08659; purified FLuc, Km substrates, luminescence inhibition; Potency, µM (highest dose often 57.5 µM), inactives show top-dose activity change, negative = inhibition, usual class: inhibitors; hit rate 6.9% among 360,000; AID 588342;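 note: plate controls were vehicle for no effect and reference inhibitor for full effect; nearly all actives have a fitted effect of over 55% in size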
#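 Biochemical qHTS of compounds, final roughly 60 µM downward over six points, against 10 nM purified firefly luciferase using Km concentrations of substrates (10 uM D-luciferin, 10 uM ATP) in Tris acetate pH 7.5 buffer; luminescence output.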
# Numbers without * were called inactive; u = inconclusive; x = not tested or not shown; [ ] = dose if it differs, or a comment. Calls come from the whole dose curve; as a rule, active = well fitted curve in the direction sought with a large enough effect; inconclusive = small, poorly fitted or top-dose-only effect, or another doubt; inactive = no such curve, though single readings can be large; an effect the other way counts as inactive or inconclusive. Potency is the fitted concentration of half-maximal effect.
SMILES,ELG1 genotox,Rab9 promoter act,p53 reactivation,NPC1 prom act,SMN2 splice up,FLuc counter
O=C(CCN1C(=O)/C(=C/C=C/c2ccccc2)SC1=S)Nc1cccnc1,u,u,5%,25%,u,1.1µM*
Cc1ccc(C2=CC(c3cccs3)n3nnnc3N2)cc1 (centres undefined),3%,u,u,5µM*,15%,-26%
Cc1cccc(N2CCN(C(=O)CN3C(=O)COc4ccc(S(=O)(=O)N5CCC(C)CC5)cc43)CC2)c1C,x,x,x,x,6%,-13%
CC1CCCCN1CCCNC(=O)c1ccc2c(c1)sc1nc(-c3ccc(F)cc3)cn12 (centres undefined),x,x,x,x,x,-6%
CC(/C=C1\SC(=O)N(CCCC(=O)O)C1=O)=C\c1ccccc1,-9%,-30%[0.369 µM],-14%,-32%,-76%,5.4µM*
C[C@]1(CC/C(=C/CO)CO)[C@H](CO)CC[C@@]23COC(=O)C2=CCC[C@@H]31,-1%,4%,3%,1%,x,7%
COc1ccc(OCc2cccc(C(=O)Nn3cc([N+](=O)[O-])cn3)c2)cc1,-3%,4%,u,23%,-86%,u
N#C/C(=C/c1ccccc1Cl)c1nc2ccccc2c(=O)[nH]1,x,x,x,x,-3%,2%
CCn1c(Cc2ccccc2)nnc1SCC(=O)Nc1nnc(-c2ccccc2)s1,16%,-3%,10%,0%,0.11µM*,u

# Compound activity as filed in PubChem BioAssay.
